# Measurements taken from PubChem BioAssay (NCATS).
# Inconclusive results are not listed. Activity calls are given as the source filed them. Calls follow the shape of the dose curve; as a rule, active = well fitted inhibition curve with a large enough effect; inconclusive = small, poorly fitted or top-dose-only effect; inactive = flat fitted curve, though single readings scatter.
# Assay: Drug repurposing screens with cells derived from glioblastoma tumor samples (AID 1345199); also: nearly all actives have a fitted effect of over 40% in size
# Settings: GBM patient neurospheres viability, ATP luminescence, 48 h; at 45.9 µM (top of the series); tumour line D
# Procedure, shortened: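 Four patient lines of CD133+ GBM neurospheres were screened at several concentrations; hits were retested in those lines plus three slower-growing GBM lines, using 48-hour treatment and ATP-based viability.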
# % is scaled to controls: 0 for no effect and ±100 for the full control effect; potency is read from the fitted curve at half-maximal effect.
row,Compound,"activity, negative = cell killing"
1,NC(=O)N1c2ccccc2C=Cc2ccccc21,-27.4% (inactive)
2,CCCN(CCC)CCc1cccc2c1CC(=O)N2,4.33% (inactive)
3,C[C@]12CCC(=O)C=C1CC[C@@H]1[C@@H]2C(=O)C[C@@]2(C)[C@H]1CC[C@]2(O)C(=O)CO,-5.79% (inactive)
4,COc1ccc2c(c1OC)C(=O)O[C@@H]2[C@H]1c2c(cc3c(c2OC)OCO3)CCN1C,-14.1% (inactive)
5,COc1cc(Cc2cnc(N)nc2N)cc(OC)c1OC,-9.7% (inactive)
6,N[C@@H](COP(=O)(O)O)C(=O)O,-5.04% (inactive)
7,CN1CCN(CC(=O)N2c3ccccc3C(=O)Nc3cccnc32)CC1,-4.29% (inactive)
8,CCN1CCC[C@H]1CNC(=O)c1c(O)c(Cl)cc(Cl)c1OC,3.21% (inactive)
9,CC(=O)Nc1nnc(S(N)(=O)=O)s1,0.278% (inactive)
10,CC(C)NCC(O)c1cc(O)cc(O)c1 (stereo not given),17.6% (inactive)
11,CNC1(C)C2CCC(C2)C1(C)C (stereo not given),0.479% (inactive)
12,CO[C@@]1(NC(=O)CSCC#N)C(=O)N2C(C(=O)O)=C(CSc3nnnn3C)CS[C@@H]21,-14.3% (inactive)
13,CCN1CCc2nc(N)oc2CC1,-6.92% (inactive)
14,C[C@]12CCC(=O)C=C1CC[C@@H]1[C@@H]2CC[C@@]2(C)[C@H]1CC[C@]2(O)C(=O)CO,0.984% (inactive)
15,c1ccc2c(c1)CCCC2C1=NCCN1 (stereo not given),3.62% (inactive)
16,CCCNC(C)C(=O)Nc1ccccc1C (stereo not given),-8.5% (inactive)
17,O=C(O)CP(=O)(O)O,13.7% (inactive)
18,Cc1nnc(SCC2=C(C(=O)O)N3C(=O)[C@@H](NC(=O)Cn4cnnn4)[C@H]3SC2)s1,-8.75% (inactive)

# Same assay, conditions: GBM patient neurospheres viability, ATP luminescence, 48 h; at 46 µM (top of the series); tumour line A
row,Compound,"activity, negative = cell killing"
1,NC(=O)N1c2ccccc2C=Cc2ccccc21,-32.7% (inactive)
2,C[C@]12CCC(=O)C=C1CC[C@@H]1[C@@H]2C(=O)C[C@@]2(C)[C@H]1CC[C@]2(O)C(=O)CO,-18.4% (inactive)
3,CC(=O)Nc1nnc(S(N)(=O)=O)s1,1.18% (inactive)
4,CO[C@@]1(NC(=O)CSCC#N)C(=O)N2C(C(=O)O)=C(CSc3nnnn3C)CS[C@@H]21,-28.8% (inactive)
5,CCN(CC)CC(=O)Nc1c(C)cccc1C,16.4% (inactive)
6,O=C(O)CP(=O)(O)O,-25.2% (inactive)

# Same assay, conditions: GBM patient neurospheres viability, ATP luminescence, 48 h; at 46.1 µM (top of the series); tumour line C
row,Compound,"activity, negative = cell killing"
1,NC(=O)N1c2ccccc2C=Cc2ccccc21,-16.6% (inactive)
2,CCCN(CCC)CCc1cccc2c1CC(=O)N2,2.12% (inactive)
3,C[C@]12CCC(=O)C=C1CC[C@@H]1[C@@H]2C(=O)C[C@@]2(C)[C@H]1CC[C@]2(O)C(=O)CO,4.73% (inactive)
4,COc1ccc2c(c1OC)C(=O)O[C@@H]2[C@H]1c2c(cc3c(c2OC)OCO3)CCN1C,1.26% (inactive)
5,COc1cc(Cc2cnc(N)nc2N)cc(OC)c1OC,-10.9% (inactive)
6,N[C@@H](COP(=O)(O)O)C(=O)O,-9.92% (inactive)
7,CN1CCN(CC(=O)N2c3ccccc3C(=O)Nc3cccnc32)CC1,9.11% (inactive)
8,COc1ccc(CCN(C)CCCC(C#N)(c2cc(OC)c(OC)c(OC)c2)C(C)C)cc1OC (stereo not given),-13.9% (inactive)
9,CN/C(=C\[N+](=O)[O-])NCCSCc1ccc(CN(C)C)o1,-1.34% (inactive)
10,OC(CCN1CCCCC1)(c1ccccc1)C1CCCCC1 (stereo not given),-28% (inactive)
11,CCN1CCC[C@H]1CNC(=O)c1c(O)c(Cl)cc(Cl)c1OC,9.16% (inactive)
12,CC(=O)Nc1nnc(S(N)(=O)=O)s1,-27.5% (inactive)
13,CC(C)NCC(O)c1cc(O)cc(O)c1 (stereo not given),-22.7% (inactive)
14,CNC1(C)C2CCC(C2)C1(C)C (stereo not given),3.06% (inactive)
15,CCN1CCc2nc(N)oc2CC1,-18.3% (inactive)
16,C[C@]12CCC(=O)C=C1CC[C@@H]1[C@@H]2CC[C@@]2(C)[C@H]1CC[C@]2(O)C(=O)CO,-72.8% (inactive)
17,CCN(CC)CC(=O)Nc1c(C)cccc1C,-29.2% (inactive)
18,c1ccc2c(c1)CCCC2C1=NCCN1 (stereo not given),-14.8% (inactive)
19,CCCNC(C)C(=O)Nc1ccccc1C (stereo not given),-15.8% (inactive)
20,O=C(O)CP(=O)(O)O,-15.6% (inactive)
21,CN1C[C@H](C(=O)N[C@]2(C)O[C@@]3(O)[C@@H]4CCCN4C(=O)[C@H](Cc4ccccc4)N3C2=O)C[C@@H]2c3cccc4[nH]cc(c34)C[C@H]21,4.11% (inactive)
22,Cc1nnc(SCC2=C(C(=O)O)N3C(=O)[C@@H](NC(=O)Cn4cnnn4)[C@H]3SC2)s1,-9.01% (inactive)

# Same assay, conditions: GBM patient neurospheres viability, ATP luminescence, 48 h; tumour line A
row,Compound,Potency
1,CN(C(=O)CCCOc1ccc2[nH]c(=O)ccc2c1)C1CCCCC1,11.2 µM (active)
2,COc1ccc(CCN(C)CCCC(C#N)(c2cc(OC)c(OC)c(OC)c2)C(C)C)cc1OC (stereo not given),14.1 µM (active)
3,COC(=O)C1=C(C)NC(C)=C(C(=O)OC(C)(C)CN(C)CCC(c2ccccc2)c2ccccc2)C1c1cccc([N+](=O)[O-])c1 (stereo not given),2 µM (active)
4,CN(C)CCCN1c2ccccc2Sc2ccccc21,12.6 µM (active)
5,CCCCNc1c(C(=O)OCC)c(C)nc2c1cnn2CC,12.6 µM (active)
6,CN(C)C/C=C(/c1ccc(Br)cc1)c1cccnc1,31.6 µM (active)
7,C(=C\c1ccccc1)/CN1CCN(C(c2ccccc2)c2ccccc2)CC1,7.08 µM (active)
8,Cc1nc2ccccn2c(=O)c1CCN1CCC(C(=O)c2ccc(F)cc2)CC1,6.31 µM (active)
9,CN1C[C@H](C(=O)N[C@]2(C)O[C@@]3(O)[C@@H]4CCCN4C(=O)[C@H](Cc4ccccc4)N3C2=O)C[C@@H]2c3cccc4[nH]cc(c34)C[C@H]21,10 µM (active)
